Measurements reported in PubChem BioAssay.
Active and inactive are the calls of the source. How the calls were made is not given here.

Test: compounds altering viability of human ES cells (AID 493140);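 further: cells exposed to compounds for four days before counting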
Details: human embryonic stem cell survival screen; hits give high values

Question: With `NC(=O)c1ncn([C@@H]2O[C@H](CO)[C@H](O)C2O)n1` (stereo not given in full) as the molecule, how does the survival read?
Answer: 1.33 (inactive)

Question: Which survival does the source give for `CCC(C(=O)C(C)C(O)C(C)CCc1ccc(C)c(O)c1C(=O)O)[C@H]1O[C@](CC)([C@H]2CC[C@](O)(CC)[C@H](C)O2)C[C@@H]1C` (stereo not given in full) here?
Answer: 24.1 (inactive)

Question: For `CCCCCC[C@@H](O)C/C=C\CCCCCCCC(=O)O`, which survival is on record?
Answer: 85.1 (inactive)

Question: Which survival does the source give for `CCCCCCCCC1OC1CCCCCCCC(=O)O` (stereo not given) here?
Answer: 92.8 (inactive)

Question: With `C[C@@H](O)CCC[C@H](O)/C=C/[C@H]1[C@H](O)CC(=O)[C@@H]1C/C=C\CCCC(=O)O` as the molecule, how does the survival read?
Answer: 111 (inactive)

Question: With `C[N+](C)(CCCOc1ccccc1)c1ccccc1` as the molecule, how does the survival read?
Answer: 5.92 (inactive)

Question: With `CCCCC[C@H](O)/C=C/C=C\C/C=C\CCCCC(=O)O` as the molecule, how does the survival read?
Answer: 67.2 (inactive)

Question: With `CCCCC[C@H](O)/C=C/C=C\C/C=C\CCCCCCC(=O)O` as the molecule, how does the survival read?
Answer: 102 (inactive)

Question: For `CCCCC/C=C\C\C=C/C=C/C=C/[C@@H](SCC(N)C(=O)NCC(=O)O)[C@@H](O)CCCC(=O)O` (stereo not given in full), which survival is on record?
Answer: 109 (inactive)

Question: For `COC1C(O)CC(=O)OC(C)CC=CC=CC(OC2CCC(N(C)C)C(C)O2)C(C)CC(CC=O)C1OC1OC(C)C(OC2CC(C)(O)C(O)C(C)O2)C(N(C)C)C1O` (stereo not given), which survival is on record?
Answer: 3.42 (inactive)

Question: For `CCCCC[C@H](O)/C=C/C=C\C/C=C\C=C\[C@@H](O)CCCC(=O)O`, which survival is on record?
Answer: 103 (inactive)

Question: Which survival does the source give for `O=C(O)CCC[C@H](O)\C=C/C=C/C=C/[C@H](O)C/C=C\CCCCCO` here?
Answer: 75.2 (inactive)

Question: For `C[C@@]1(O)CCOC(=O)C1`, which survival is on record?
Answer: 4.42 (inactive)

Question: For `CC(C)NCC1CCc2cc(CO)c([N+](=O)[O-])cc2N1` (stereo not given), which survival is on record?
Answer: 28.3 (inactive)

Question: For `CCCCC/C=C\C=C\[C@@H](O)C/C=C\C/C=C\CCCC(=O)O`, which survival is on record?
Answer: 81.2 (inactive)

Question: For `CCCCC/C=C\C/C=C\C/C=C\C=C\C1CCCC(=O)O1` (stereo not given), which survival is on record?
Answer: 76.9 (inactive)

Question: For `CNC1C(O)C2O[C@H](OC3C(N)C[C@@H](N)C(O)[C@H]3O)C(N)C[C@H]2O[C@@H]1O[C@H]1OC(CO)[C@@H](N)[C@H](O)C1O` (stereo not given in full), which survival is on record?
Answer: 10.6 (inactive)

Question: Which survival does the source give for `CCCCCCCC[C@@H](O)/C=C/C=C/C=C\[C@@H](O)CCCC(=O)O` here?
Answer: 96.4 (inactive)

Question: With `Cn1cnc2nc(NCCO)nc(NCc3ccccc3)c21` as the molecule, how does the survival read?
Answer: 111 (inactive)

Question: Which survival does the source give for `O=C(O)CCC/C=C\C/C=C\C=C\[C@@H](O)C/C=C\CCCCCO` here?
Answer: 89.3 (inactive)

Question: With `CO[C@@H]1[C@H](OC(N)=O)C(O)[C@H](Oc2ccc3c(O)c(NC(=O)c4ccc(O)c(CC=C(C)C)c4)c(=O)oc3c2C)OC1(C)C` (stereo not given in full) as the molecule, how does the survival read?
Answer: 8.33 (inactive)

Question: With `Nc1ncn(C2O[C@H](CO)[C@H](O)[C@@H]2O)c(=O)n1` (stereo not given in full) as the molecule, how does the survival read?
Answer: 0.083 (inactive)

Question: Which survival does the source give for `CN(N=O)C(=O)NC1[C@@H](O)OC(CO)[C@@H](O)[C@H]1O` (stereo not given in full) here?
Answer: 8.42 (inactive)

Question: For `CCO[C@@H]1O[C@H](C(COCc2ccccc2)OCc2ccccc2)[C@@H](OCc2ccccc2)C1O` (stereo not given in full), which survival is on record?
Answer: 10.8 (inactive)

Question: For `CCNC1CC(N)C(OC2OC(CN)=CCC2N)C(O)C1OC1OCC(C)(O)C(NC)C1O` (stereo not given), which survival is on record?
Answer: 17.9 (inactive)

Question: With `NCC1OC(O[C@@H]2C(O)[C@H](OC3C(O)C(N)CC(N)C3OC3OC(CO)C(O)C(O)C3N)O[C@@H]2CO)C(N)C(O)C1O` (stereo not given in full) as the molecule, how does the survival read?
Answer: 5.75 (inactive)

Question: With `NC(=O)c1ccc[n+]([C@H]2O[C@@H](COP(=O)([O-])OP(=O)(O)OC[C@H]3O[C@@H](n4cnc5c(N)ncnc54)C(O)[C@H]3O)C(O)[C@H]2O)c1` (stereo not given in full) as the molecule, how does the survival read?
Answer: 4.5 (inactive)

Question: Which survival does the source give for `CC/C=C\C[C@H](O)/C=C/C=C\C/C=C\C/C=C\CCCC(=O)O` here?
Answer: 122 (inactive)

Question: For `CCCCC/C=C\C[C@@H]1O[C@H]1/C=C/C(O)C/C=C\CCCC(=O)O` (stereo not given in full), which survival is on record?
Answer: 93.9 (inactive)

Question: With `C[C@@]1(OC(=O)/C=C\c2ccccc2)C[C@H](O)[C@@]2(O)C=CO[C@H](OC3OC(CO)C(O)C(O)C3O)C12` (stereo not given in full) as the molecule, how does the survival read?
Answer: 6.83 (inactive)

Question: Which survival does the source give for `CC1(C)S[C@@H]2[C@H](NC(=O)C3(N)CCCCC3)C(=O)N2[C@H]1C(=O)O` here?
Answer: 3.83 (inactive)

Question: For `Nc1ncc2[nH]cnc2n1`, which survival is on record?
Answer: 108 (inactive)

Question: With `CC1O[C@@H](OC2/C=C/C=C/C=C/C=C/C[C@@H](C)OC(=O)/C=C/[C@H]3O[C@@H]3C[C@H](O)C[C@]3(O)C[C@H](O)[C@@H](C(=O)O)[C@H](C2)O3)C(O)C(N)[C@@H]1O` (stereo not given in full) as the molecule, how does the survival read?
Answer: 28.2 (inactive)

Question: With `CO/N=C(/C(=O)N[C@@H]1C(=O)N2C(C(=O)[O-])=C(C[N+]3(C)CCCC3)CS[C@H]12)c1csc(N)n1` as the molecule, how does the survival read?
Answer: 5.92 (inactive)

Question: Which survival does the source give for `O=[N+]([O-])c1ccc(Oc2ccc(Br)cc2)c(C(O)[P+](=O)O)c1` (stereo not given) here?
Answer: 83.4 (inactive)
